Only some compounds are listed: those with a hit (about 12% of all), similar ones and a draw of the others.
TDP1 block: blocks human tyrosyl-DNA phosphodiesterase 1 | AID 485290 | recombinant TDP1, AlphaScreen DNA substrate cleavage | 350,000 tested, 0.28% active | Potency, µM (series often up to 130 µM), without a hit: at the highest dose activity change, negative = inhibition, most hits filed as inhibitors; further: on the % scale 0 is the no-effect control and ±100 the full control effect; nearly all actives have a fitted effect of over 40% in size
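Tdp1 1 nM final; 15 min RT w/ cpd; substrate 15 nM, 5 min; beads 10 ug/ml, 10 min; AlphaScreen read. Neg ctrl: no enzyme.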
G9a inh: blocks human histone lysine methyltransferase G9a | G9a H3K9 monomethylation, AlphaScreen, 2 h | Potency, µM (titrated, usually from 102 µM), inactives show at the top dose activity, negative = inhibition, actives largely listed as inhibitors | AID 504332 | 350,000 tested, 8.8% active; further: on the % scale 0 is the no-effect control and ±100 the full control effect; nearly all actives have a fitted effect of over 75% in size
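AlphaScreen detection with an anti-monomethyl H3K9 antibody quantified product after a 2 h room-temperature reaction containing 500 nM biotinylated H3K9 peptide, 20 µM SAM and 20 nM enzyme, which had been preincubated 15 min with compound.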
HP1b binding inh: inhibitors of HP1-beta chromodomain binding to methylated histone tails; P83916; AlphaScreen HP1-beta / biotin-H3K9me3 peptide binding; Potency, µM (top dose mostly 114 µM), for inactives: top-dose activity change, negative = inhibition, actives largely listed as inhibitors; 390,000 tested, 0.56% active; further: nearly all actives have a fitted effect of over 70% in size
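AlphaScreen: HP1-beta (50 nM) preformed 30 min with biotin-H3(1-18)K9me3 peptide (50 nM) in PBS pH 7.4, 0.01% Tween-20. Compound added for 30 min at RT, then streptavidin donor/nickel chelate acceptor beads (10 ug/mL) for 30 min.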
JMJD2A Tudor inh: blocks the human JMJD2A Tudor domain; O75164; 390,000 tested, 4.4% active; Potency, µM (titrated, usually from 114 µM), without a hit: at the highest dose activity change, negative = inhibition, hits mostly inhibitors; AlphaScreen JMJD2A-Tudor / H3K4me3 peptide binding; further: on the % scale 0 is the no-effect control and ±100 the full control effect; nearly all actives have a fitted effect of over 50% in size
BAZ2B block: blocks human BAZ2B; Potency, µM (top dose mostly 114 µM), inactives show top-dose activity change, negative = inhibition, hits mostly inhibitors; Q9UIF8; 360,000 tested, 4.4% active; AlphaScreen BAZ2B-H3K14Ac peptide displacement; further: on the % scale 0 is the no-effect control and ±100 the full control effect; nearly all actives have a fitted effect of over 60% in size
Target sequence (Q9UIF8 whole entry, looked up): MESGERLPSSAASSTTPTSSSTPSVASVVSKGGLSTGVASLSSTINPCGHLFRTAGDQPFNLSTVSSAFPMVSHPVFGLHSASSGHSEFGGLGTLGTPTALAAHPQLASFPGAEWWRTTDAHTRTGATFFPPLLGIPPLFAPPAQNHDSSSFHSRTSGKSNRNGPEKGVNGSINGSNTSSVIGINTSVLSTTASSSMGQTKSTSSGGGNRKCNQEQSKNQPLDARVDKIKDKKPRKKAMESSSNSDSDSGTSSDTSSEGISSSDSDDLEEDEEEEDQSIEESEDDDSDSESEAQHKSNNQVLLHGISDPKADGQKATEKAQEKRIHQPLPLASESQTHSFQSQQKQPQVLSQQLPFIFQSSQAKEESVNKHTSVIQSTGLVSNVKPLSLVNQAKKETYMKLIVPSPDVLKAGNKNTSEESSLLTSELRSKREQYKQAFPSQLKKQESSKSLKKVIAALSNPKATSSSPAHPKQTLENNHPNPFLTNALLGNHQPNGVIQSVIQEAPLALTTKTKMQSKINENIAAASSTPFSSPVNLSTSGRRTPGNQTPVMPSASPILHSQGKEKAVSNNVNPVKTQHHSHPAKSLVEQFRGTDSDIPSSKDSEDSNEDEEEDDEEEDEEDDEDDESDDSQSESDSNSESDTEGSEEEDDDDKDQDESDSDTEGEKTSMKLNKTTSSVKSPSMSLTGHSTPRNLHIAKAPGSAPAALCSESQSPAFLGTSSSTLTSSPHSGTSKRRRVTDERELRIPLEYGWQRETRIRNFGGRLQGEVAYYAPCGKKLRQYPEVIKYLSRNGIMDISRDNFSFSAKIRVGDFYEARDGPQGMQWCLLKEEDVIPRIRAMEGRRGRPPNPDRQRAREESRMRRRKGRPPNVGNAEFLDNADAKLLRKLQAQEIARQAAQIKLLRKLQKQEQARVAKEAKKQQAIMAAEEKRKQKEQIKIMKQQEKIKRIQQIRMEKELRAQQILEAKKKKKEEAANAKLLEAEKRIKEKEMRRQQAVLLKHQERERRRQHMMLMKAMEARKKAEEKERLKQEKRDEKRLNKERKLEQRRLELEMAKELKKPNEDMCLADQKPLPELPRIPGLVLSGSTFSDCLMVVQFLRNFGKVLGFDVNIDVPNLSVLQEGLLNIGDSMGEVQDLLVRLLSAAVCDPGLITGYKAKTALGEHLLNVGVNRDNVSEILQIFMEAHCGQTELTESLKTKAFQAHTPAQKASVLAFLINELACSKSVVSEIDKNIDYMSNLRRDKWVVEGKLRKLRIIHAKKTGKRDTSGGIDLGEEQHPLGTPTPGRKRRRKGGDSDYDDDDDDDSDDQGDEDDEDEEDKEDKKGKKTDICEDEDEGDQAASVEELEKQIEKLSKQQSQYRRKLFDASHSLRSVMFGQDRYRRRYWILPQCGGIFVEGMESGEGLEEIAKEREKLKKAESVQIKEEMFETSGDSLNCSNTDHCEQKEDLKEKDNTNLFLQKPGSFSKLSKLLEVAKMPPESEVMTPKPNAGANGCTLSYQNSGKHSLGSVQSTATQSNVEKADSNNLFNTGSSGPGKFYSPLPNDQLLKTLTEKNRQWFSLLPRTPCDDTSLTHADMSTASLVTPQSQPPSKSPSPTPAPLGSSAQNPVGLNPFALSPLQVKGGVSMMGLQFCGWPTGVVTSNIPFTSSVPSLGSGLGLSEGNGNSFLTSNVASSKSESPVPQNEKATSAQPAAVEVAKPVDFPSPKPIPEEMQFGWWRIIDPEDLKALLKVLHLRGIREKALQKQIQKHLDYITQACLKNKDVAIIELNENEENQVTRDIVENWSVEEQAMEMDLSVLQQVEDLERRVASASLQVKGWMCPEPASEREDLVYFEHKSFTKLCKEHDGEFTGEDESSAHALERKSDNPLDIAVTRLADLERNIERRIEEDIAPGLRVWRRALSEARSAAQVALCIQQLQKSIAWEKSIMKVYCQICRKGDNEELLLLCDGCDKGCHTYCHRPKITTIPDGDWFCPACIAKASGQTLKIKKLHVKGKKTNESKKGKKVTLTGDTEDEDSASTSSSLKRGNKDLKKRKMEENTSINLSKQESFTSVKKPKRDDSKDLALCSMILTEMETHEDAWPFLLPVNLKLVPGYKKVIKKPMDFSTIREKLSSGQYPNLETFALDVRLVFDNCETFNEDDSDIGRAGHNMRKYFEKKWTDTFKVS
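Inhibition is scored as reduced AlphaScreen emission. The BAZ2B/b-H3(5-23)K14Ac complex (50 nM each) in PBS pH 7.4, 0.01% Tween-20 meets compound (up to 110 uM) for 30 min at RT before bead addition.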
Sfp PPTase inh: blocks B. subtilis Sfp PPTase activity; Q9F4F7; Biochemical Sfp PPTase activity, qHTS; Potency, µM, for inactives: largest response in the series, negative = inhibition, actives largely listed as inhibitors; 310,000 tested, 3.5% active; AID 1490;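 further: the enzyme is Sfp with the accession as filed and its product quenches rhodamine fluorescence; 0% = enzyme reaction without inhibitor and -100% = no enzyme wells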
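Step 1, compound plus 15 nM Sfp-PPTase, 15 min, room temperature. Step 2, add rhodamine-CoA (5 uM) and BHQ-2-YbbR (12.5 uM). Step 3, read 525/598 nm fluorescence at 0 and 30 min.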
Starred values were filed as active, the others as inactive; ? = inconclusive; · = not tested or not shown; [ ] = another dose, or the depositor's remark. The call rests on the fitted dose curve; in most records, active means well fitted curve in the direction sought with a large enough effect; inconclusive means small, poorly fitted or top-dose-only effect, or another doubt; inactive means no such curve, though single readings can be large; an effect the other way counts as inactive or inconclusive. Potency means the concentration at half of the fitted maximal effect.

SMILES	TDP1 block	G9a inh	HP1b binding inh	JMJD2A Tudor inh	BAZ2B block	Sfp PPTase inh
COc1ccc(S(=O)(=O)Nc2ccc3c(c2)n(C)c(=O)n3C)cc1OC	8%[0.0935 µM]	26%	7%	-4%	?	22%
CCN1CCN(S(=O)(=O)c2ccc(Cl)c(C(=O)N(CC)Cc3ccccc3)c2)CC1	1%	14µM*	11%	-21%	-29%	·
O=C(O)CC1(CC(=O)Nc2cc3ccccc3cn2)CCCCC1	0%	89µM*	31%	-5%	-29%	12%
Cc1ccc(-c2nn3c(C)nnc3s2)cc1NC(=O)c1ccc(-c2ccc(Cl)cc2Cl)o1	·	-21%[59 µM]	20%	63µM*	?	13µM*
COc1ccc(CC(=O)NNc2ncnc3c2cnn3C)cc1	-5%	25µM*	26%	-22%	79µM*	8%
Cc1occc1C(=O)NNC(=O)COc1ccc(Br)cc1Br	3%	8%[59 µM]	26%	-17%	2%	-19%
COC(=O)Nc1ccc(S(=O)(=O)N2CCC(C(=O)NCc3ccc4c(c3)OCO4)CC2)cc1	2%	·	6%[57 µM]	-18%	·	·
COc1ccc(N=C2C(=Nc3ccc(OC)cc3)N(c3ccc(OC)cc3)C(=S)N2c2ccccc2)cc1	11%	?	?	?	2µM*	-4%
CCCCCCCN1C/C=C\C(c2ccc(OC)cc2)N(Cc2ccc(F)cc2)C(=O)[C@H]1Cc1ccccc1 (some centres undefined)	1%	-4%[59 µM]	59%	1%	5%	10%
Cc1occc1C(=O)n1cnc2ccccc21	5%	?	·	·	11%	-12%
COc1cccc(N2CCN(C(=O)c3cc(C)oc3C)CC2)c1	5%	?	-8%	-27%	-1%	·
Cc1ccc(/C(O)=C2/C(=O)C(=O)OC2c2ccc(Cl)cc2)cc1 (centres undefined)	1%	?	-8%	79µM*	-29%[57.1 µM]	2%
O=C(c1ccc2c(c1)OCO2)n1nnc2ccccc21	3%	45µM*	·	·	-17%	10%
COc1ccc(F)cc1S(=O)(=O)NCCc1sc2nc(-c3ccc(F)cc3)nn2c1C	0%	-2%[59 µM]	14%	-16%	-14%	·
CCCN(C(=O)C1=COCCO1)c1c(N)n(Cc2ccccc2)c(=O)[nH]c1=O	-4%	-37%	3%	-18%	-5%	·
COc1ccc(CN(C)C(=O)/C=C/c2ccc(S(=O)(=O)N3CCCCCC3)cc2)cc1	1%	-11%[12.7 µM]	8%	-17%	5%	·
COc1cc(-c2nc(S(=O)(=O)c3ccc(Br)cc3)c(N3CCOCC3)o2)cc(OC)c1OC	7%	-28%[59 µM]	1%[57 µM]	?	-35%	·
OC[C@@H]1[C@@H](c2ccc(F)cc2)C(c2ccc(F)cc2)=NN1c1ccccc1	?	135%	·	·	·	6%
c1ccc(CSc2ncn[nH]2)nc1	0%	45µM*	0%	-7%	-27%	10%
CCOC(=O)N1CCC(Nc2c(NCCN3CCN(c4ccccc4F)CC3)c(=O)c2=O)CC1	0%	12%	22%	-1%	-4%	13%
CC(=O)Oc1ccc2c(=O)c(-c3ccccc3)coc2c1	2%	8%	0%	-9%	-23%	5%
CCOC(=O)c1ccc(N/C=C/C(=O)c2ccc(OC)c(OC)c2)cc1	2%	·	31%	-8%	5%	3%
COC(=O)CC1[C@@]2(C)C[C@]34OC5(C)OC6(C7CC(=O)OC(c8ccoc8)[C@]7(C)CCC6(O5)[C@]13C)C(OC(C)=O)[C@]4(OC(C)=O)C2OC(C)=O (some centres undefined)	14%[56.1 µM]	·	·	·	·	11%
COc1ccccc1CNS(=O)(=O)c1cc(-c2cc(C)no2)ccc1C(C)C	-1%	·	45%	-24%	-9%	-8%
O=C(Cc1cccs1)NCCN1CCOCC1	3%	-3%[59 µM]	35%	1%	-9%	-13%
SMILES	TDP1 block	G9a inh	HP1b binding inh	JMJD2A Tudor inh	BAZ2B block	Sfp PPTase inh
O=C1COc2ccc(N3C(=O)C=CC3=O)cc2N1	-6%	1.4µM*	·	·	100µM*	4µM*
Clc1ccc(C2=NN(c3ccccc3)C(c3ccco3)C2)cc1 (centres undefined)	?	·	379%	248%	14%	28µM*
CCn1c(CNc2ccc(C(=O)O)cc2)nc2ccccc21	2%	1%[59 µM]	13%	-5%	-7%	-24%
[O-]/C(=C(\C(=S)NCCN1CCOCC1)[n+]1ccccc1)c1ccc(Cl)s1	0%	25µM*	-4%	-31%	?	3%
Cc1cc(C)c(C)c(S(=O)(=O)ON2C(=O)c3ccccc3C2=O)c1C	-4%	7.9µM*	-32%	89µM*	-39%	22µM*
Cn1c(=O)n(C)c2cc(NS(=O)(=O)c3ccc(Cl)cc3)c(NCc3ccccc3)cc21	8%	16µM*	65%	?	-24%	·
Cc1[nH]n(-c2ccccc2)c(=O)c1/C=N/N(C)c1ccccc1	10%	13µM*	-17%	?	?	-18%
CCN1CCOC(=O)C1CC(=O)Nc1ccc(C)c(Cl)c1 (centres undefined)	2%	2µM*	23%	-16%	-23%	·
O=C(COC(=O)c1ccc2ccccc2c1O)NCC(F)(F)F	6%	-13%	-8%	?	79µM*	9%
O=S1(=O)CC2SC(=S)N(Cc3ccccc3)C2C1 (centres undefined)	4%	-3%	29%	6%	2%	23%
CCN(CC)c1ccc(NC(=O)C2COc3ccc(OC)cc3C2)c(C)c1 (centres undefined)	4%	7.9µM*	30%[57 µM]	-31%	1%	·
CC(C)c1ccc(CCNC(=O)CSC(=S)N2CCCC2)cc1	0%	16µM*	38%	12%	16%	·
CCOc1ncccc1C(=O)N(CC)CC(=O)NCc1ccc(F)cc1	8%	-25%	3%	-16%	-21%	6%

Assay outcomes deposited in PubChem by National Center for Advancing Translational Sciences (NCATS).
